Assay results from PubChem BioAssay AID463173 (ICCB-Longwood Screening Facility, Harvard Medical School, 2010).
About 1,700 (3.3%) of roughly 52,000 compounds were called active. The list comes from a sample in which actives are over-represented; it also holds similar structures and randomly drawn compounds. A number with no mark means an inactive call. Cut-off read from the data, not from the text of the source: active = survival mostly below about 52% (no sharp cut-off); inactive = mostly above about 56%.

Test system: Wild type
Assay: growth inhibition of S. aureus wild type versus tarO mutant, primary screen, teichoic acid synthesis inhibitors, RN4220, OD600 (AID 463173)
Conditions: S. aureus RN4220 wild type/DeltatarO growth, OD600, 18 h, stronger effect = lower value, screened at 18.75 µg/mL (by protocol)

Point of comparison: CC(C)(C)OC(=O)N1CCC(c2c(C(=O)NCc3cccs3)cnn2-c2ccc(F)cc2F)CC1, survival 81%. Against it:
- CN(CC(=O)NCc1ccccc1)S(=O)(=O)c1ccc2[nH]c3c(c2c1)CCCC3 — lower, 72%
- COc1cccc(NCc2nnc3n2CCCCC3)c1 — higher, 83%
- Cc1nc2c(c(C)nn2-c2ccccc2)c(C)c1CCC(=O)Nc1ccccc1 — higher, 87%
- CCc1ccc(NC(=O)CSc2nc(=O)n(Cc3ccncc3)c3c2CCC3)cc1 — lower, 80%
- CCn1c(C(=O)NCc2ccc(F)cc2)cc2oc3ccccc3c21 — higher, 115%
- CCn1c(C(=O)NCc2ccccc2Br)cc2oc3ccccc3c21 — lower, 36%
- CCn1c(C(=O)NCc2cc(Br)ccc2OC)cc2oc3ccccc3c21 — lower, 78%
- CCn1c(C(=O)NCc2ccccc2C)cc2oc3ccccc3c21 — lower, 15%
- Clc1ccc(N2CCN(c3ncnc4c3nc3n4CCCC3)CC2)cc1 — lower, 73%
- Cc1ccc(C(=O)Nc2ccc(-n3c(C)nc4ccccc4c3=O)cc2)cc1[N+](=O)[O-] — higher, 121%
- Cc1cc(-n2c(C)nc3ccccc3c2=O)ccc1NC(=O)c1ccc([N+](=O)[O-])cc1 — higher, 82%
- Cc1c(C(=O)Nc2ccc(-n3c(C)nc4ccccc4c3=O)cc2)cccc1[N+](=O)[O-] — lower, 80%
- Cc1cc(-n2c(C)nc3ccccc3c2=O)ccc1NC(=O)c1ccccc1[N+](=O)[O-] — higher, 88%
- COc1ccc(-c2c[n+](=O)c3c(n2[O-])CCC3)cc1 — higher, 103%
- COC(=O)C1CCN(S(=O)(=O)c2ccc(OC)cc2)CC1 — higher, 102%
- CCN(CC)C(=O)c1sc2c(c1C)c(=O)n(Cc1ccccc1)c(=O)n2Cc1ccc(Cl)cc1 — lower, 73%
- CCc1ccc(CNC(=O)C2COc3ccc(OC)cc3C2)cc1 (configuration not stated) — higher, 93%
- Cc1ccc(NC(=O)Cn2cc3c(n2)CCCC3)c(Cl)c1 — higher, 93%
- CCOc1ccc(NC(=O)c2cnn(-c3ccc(C)c(C)c3)c2C2CCN(C(=O)OC(C)(C)C)CC2)cc1 — higher, 89%
- CC(C)(C)OC(=O)N1CCC(c2c(C(=O)NCc3ccccc3)cnn2-c2ccc(F)cc2)CC1 — higher, 133%
- COc1ccc(CNC(=O)c2cnn(-c3ccc(OC)cc3)c2C2CCN(C(=O)OC(C)(C)C)CC2)cc1 — lower, 76%
- CC(C)(C)OC(=O)N1CCC(c2c(C(=O)Nc3ccc4c(c3)OCCO4)cnn2-c2ccc(F)cc2)CC1 — lower, 69%
- Cc1ccc(-n2ncc(C(=O)NCc3cccs3)c2C2CCN(C(=O)OC(C)(C)C)CC2)cc1C — higher, 90%
- COc1ccc(NC(=O)CSc2ncc3c(n2)-c2ccccc2N(Cc2ccc(C)cc2)S3(=O)=O)cc1Cl — higher, 134%
- Cc1cccc(OCC(=O)OCc2cc(=O)n3nc(C4CCCCC4)sc3n2)c1 — higher, 100%
- N#Cc1cc2cc3c(cc2nc1N1CCCN(C(=O)c2ccccc2)CC1)OCO3 — higher, 103%
- COc1ccc(C(=O)NCC(c2ccc3c(c2)OCO3)N2CCN(c3ccccc3F)CC2)cc1 (configuration not stated) — lower, 77%
- Cc1ccc(NC(=O)CN2C(=O)COc3ccc(S(=O)(=O)N4CCCCC4)cc32)cc1N(C)C — higher, 106%
- CC(=O)N1CCc2cc(Br)cc(S(=O)(=O)CCC(=O)N3CCN(c4cccc(C)c4C)CC3)c21 — lower, 77%
- CCc1ccccc1Nc1ncnc2c1nc1n2CCCC1 — lower, 71%
- Fc1ccc(Nc2ncnc3c2nc2n3CCCC2)cc1 — lower, 76%
- Fc1ccccc1Nc1ncnc2c1nc1n2CCCCC1 — lower, 74%
- COc1ccc(Nc2ncnc3c2nc2n3CCCC2)cc1Cl — lower, 59%
- COc1ccccc1Nc1ncnc2c1nc1n2CCCCC1 — higher, 133%
- Clc1cccc(CNc2ncnc3c2nc2n3CCCC2)c1 — higher, 92%
- CCC(=O)N1CCc2cc(S(=O)(=O)NC(Cc3ccccc3)C(=O)NCc3ccc(F)cc3)ccc21 (configuration not stated) — higher, 83%
- COc1ccc(-c2cc(-c3ccccc3)nc(SCC(=O)Nc3ccccc3C)c2C#N)cc1 — lower, 70%
- COC(=O)c1ccc(Cl)cc1NC(=O)N(C)CCc1c(C)nn(C)c1C — higher, 111%
- C#CCn1c(O)c(N=NC(=O)c2ccncc2)c2cc(Br)ccc21 — higher, 110%
- Cc1noc(C)c1S(=O)(=O)NCCc1csc2nc(-c3ccc(Cl)cc3)nn12 — lower, 72%
- O=C(O)c1cccc(NC(=O)c2cccc(S(=O)(=O)Nc3cccc(F)c3)c2)c1 — higher, 169%
- CCc1c(C)nc2nncn2c1Nc1ccc(C)c(F)c1 — higher, 83%
- Cc1cc(C)cc(NC(=O)Cc2c(C(=O)O)c(C)cn2C)c1 — lower, 47%
- CCOC(=O)c1cnc2c(ccc3ccccc32)c1Nc1ccccc1OCC — higher, 109%
- CCOC(=O)c1cnc2c(C)cc(C)cc2c1Nc1ccc(N2CCOCC2)cc1 — lower, 15%
- CCOC(=O)c1cnc2c(C(F)(F)F)cccc2c1Nc1cccc(C(=O)OC)c1 — lower, 26%
- CCOC(=O)c1cnc2c(C)cc(C)cc2c1NCCN1CCOCC1 — lower, 53%
- CCOC(=O)c1cnc2c(Cl)cc(Cl)cc2c1Nc1ccccc1OC — lower, 65%

With CCn1c(C(=O)NCc2cccc(Br)c2)cc2oc3ccccc3c21 the survival was 7% (active).
CCOc1ccccc1CNC(=O)c1cc2oc3ccccc3c2n1CC was tested, and the survival was 2% (active).
For Cc1cc(-n2c(C)nc3ccccc3c2=O)ccc1NC(=O)c1ccc(C)c([N+](=O)[O-])c1, the survival was 10% (active).
With Cc1cc(-n2c(C)nc3ccccc3c2=O)ccc1NC(=O)c1cccc([N+](=O)[O-])c1C the survival was -2% (active).
In the case of CC(C)(C)OC(=O)N1CCC(c2c(C(=O)NCc3ccc(F)cc3)cnn2-c2ccc(F)cc2)CC1, the survival is reported as -6% (active).
For CCOc1ccc(OCC)c(NC(=O)c2cnn(-c3ccc(F)cc3)c2C2CCN(C(=O)OC(C)(C)C)CC2)c1, the survival was 14% (active).
CC(C)(C)OC(=O)N1CCC(c2c(C(=O)NCc3cccs3)cnn2-c2cccc(F)c2)CC1 was tested, and the survival was -6% (active).
For Clc1cccc(Nc2ncnc3c2nc2n3CCCCC2)c1, the survival was -1% (active).
Clc1ccccc1Nc1ncnc2c1nc1n2CCCCC1 was tested, and the survival was 0% (active).
For Fc1ccc(Nc2ncnc3c2nc2n3CCCCC2)c(F)c1, the survival was 14% (active).
With CCOC(=O)c1cnc2c(C)cc(C)cc2c1Nc1cccc(C(=O)O)c1 the survival was 23% (active).
CCOC(=O)c1cnc2c(C)cc(C)cc2c1Nc1ccc(OCc2ccccc2)cc1 was tested, and the survival was 11% (active).
With CCOC(=O)c1cnc2c(C)cc(C)cc2c1Nc1ccccc1OCC the survival was -1% (active).
